# Experimental data from PubChem BioAssay.
# Results filed as inconclusive are left out. The source made the active and inactive calls.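 Rule for the calls, unless noted: active = inhibition above the screen-wide mean plus 3 SD, about 51%; inactive = the rest.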
# Assays:
# [1] = rapamycin-like changes in RPL19A-GFP expression – cell-based, S. cerevisiae, multiplex flow cytometry, primary screen (AID 1862; in the data active = percent of DMSO control GFP below about 86%;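 note: lower values mimic rapamycin by blocking the RPL19A rise seen in DMSO cells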); details: S. cerevisiae RPL19A-GFP strain, flow cytometry fluorescence, 3 h; at 10 µM; stronger effect = lower value
# [2] = TOR pathway GLN3 branch reporter MEP2-GFP changes – S. cerevisiae, multiplex flow cytometry, primary screen (AID 1867;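 active = GFP response, as percent of the DMSO control, above the screen-wide mean plus 3 SD, about 139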;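 note: median GFP channel fluorescence of barcode-gated MEP2-GFP cells measured by flow cytometry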); details: S. cerevisiae MEP2-GFP strain, 3 h, at 10 µM, stronger effect = higher value, 100% means same as DMSO wells
# [3] = TOR pathway RTG branch CIT2 reporter changes – S. cerevisiae, GFP fusion, multiplex flow cytometry, primary screen (AID 1870;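 active = percent response above a set limit, the screen-wide mean plus 3 SD, cut at about 130% in these data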;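 note: barcoded CIT2-GFP strain pooled with four other GFP strains with rapamycin as positive control; median GFP fluorescence per well over plate mean of DMSO wells so 100% = DMSO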); details: S. cerevisiae CIT2-GFP expression, 3 h, at 10 µM, stronger effect = higher value
# [4] = TOR pathway LAP4-GFP level changes – S. cerevisiae, multiplex flow cytometry, primary screen (AID 1873;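 active = GFP signal, as percent of the solvent control, above the screen mean plus 3 SD, about 149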); details: S. cerevisiae LAP4-GFP expression, 3 h, at 10 µM, stronger effect = higher value
# [5] = yeast AGP1-GFP level changes, GLN3 branch – cell-based, multiplex flow cytometry, S. cerevisiae, primary screen (AID 1887;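 active = GFP signal above the screen-wide mean plus 3 SD, that is over about 124.5% of the solvent control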;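 note: AGP1-GFP fusion strain of S. cerevisiae within a five-strain barcoded multiplex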); details: 3 h, at 10 µM, stronger effect = higher value
# [6] = reduced mouse 2C T cell binding to pMHC/ICAM-1 vesicles – MLPCN validation set, flow cytometry, LFA-1/ICAM-1 modulator project, pilot screen (AID 2523;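 active = response below a set limit, under 55% cells CD8-positive and vesicle-bound, and CD8 cells' 90th-percentile brightness under 279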;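 for vesicle binding response: mean PE anti-B7-1 fluorescence of CD8+ cells relative to row control; 100% = QL9-loaded vesicles with DMSO vehicle in the same plate row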); details: 2C mouse CD8+ T cells, at 7 µM, stronger effect = lower value; double positive events: measured here: CD8+/vesicle+ event percentage
# [7] = target: Integrin beta-1 (Homo sapiens) + Integrin alpha-4 (Homo sapiens) (UniProt P13612+P05556); experiment: alpha4beta1 integrin LIBS antibody binding reduction – U937 cells, HUTS-21 mAb, flow cytometry, validation set, VLA-4 allosteric modulator project, pilot screen (AID 2674;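 active = inhibition above 50%, about 3 SD of the validation set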;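 note: antibody binding induced by the VLA-4 ligand LDV present at three times its Kd; 0% = LDV ligand with antibody and no compound and 100% = antibody without LDV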); details: HUTS-21 LIBS mAb binding, at 6.7 µM, stronger effect = higher value, binding induced by LDV ligand
# [8] = calorie-restriction mimetic ROS inhibitors, yeast – validation compound set, pilot screen (AID 2706;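 active = superoxide response below 65% of plate, a cut near 3 SD across the whole screen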;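 note: yeast exposed to compound for one week at 30 degrees C before staining; 100% = mean of all compound wells on the same plate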); details: S. cerevisiae aging, superoxide DHE fluorescence; at 10 µM, stronger effect = lower value
# [9] = target: Beta-adrenergic receptor kinase 1 (Homo sapiens) (UniProt P25098); experiment: GRK2 binders displacing RNA aptamer, biochemical, validation, human GRK2, bead flow cytometry (AID 488806;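 active = aptamer binding inhibition above 30%, about 3 SD of noise from non-fluorescent compounds; inactive = inhibition at or below 30%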); details: bead-bound GRK2, FAM-aptamer displacement, at 10 µM, stronger effect = higher value
# [10] = target: Beta-2 adrenergic receptor (Homo sapiens) (UniProt P07550); experiment: agonist-induced loss of surface beta2AR – cell-based, FAP fluorogen, flow cytometry, validation set, pilot screen (AID 504459;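 active = percent response above 42, roughly 3 SD of non-fluorescent test compounds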;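 note: agonist-driven loss of surface beta2AR via internalization measured by FAP dye flow cytometry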); details: Am2.2-beta2AR cells, at 10 µM, stronger effect = higher value
# [11] = target: AP-2 complex subunit beta (Homo sapiens) (UniProt P63010); experiment: beta-arrestin/AP2 interaction blockers – biochemical, validation set, GST-AP2 beads, flow cytometry, pilot screen (AID 504541;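 active = inhibition above 54%, about 3 SD of non-fluorescent compounds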;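 note: AP2 carries R879A mutation and is captured from E. coli lysate; bead-bound FITC arrestin peptide fluorescence measuring arrestin peptide binding to AP2; 0% = DMSO wells and 100% = excess unlabeled arrestin peptide control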); details: FITC arrestin peptide, at 10 µM, stronger effect = higher value, AP2 beta2 appendage fragment, R879A mutant
# [12] = cytosolic pH regulators acting via V-ATPase – S. cerevisiae, pHLuorin, HTS validation (AID 504600; in the data active = response above about 15%;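 note: plate controls were DMSO for no effect and reference compound for full effect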); details: V-ATPase proton transport, at 10 µM, stronger effect = higher value
# [13] = tested on: anti-desmoglein-3 scFv antibody binding to human DSG3; experiment: blockers of pathogenic pemphigus antibody–desmoglein-3 binding – biochemical, validation compound set, bead-based, flow cytometry, pilot screen (AID 588368;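 active = binding below the plate cutoff, the plate median minus 3 SD, with a reading above zero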;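 note: signal is the median channel fluorescence of bead-bound GFP antibody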); details: Protein G beads, DSG3-Fc, scFv-GFP binding, at 10 µM, stronger effect = lower value
# [14] = target: ATP-binding cassette sub-family B member 6 (Homo sapiens) (UniProt Q9NP58); experiment: blockers of ABCB6-driven porphyrin uptake – K562-ABCB6 cells, flow cytometry, validation set, pilot screen (AID 588550); details: K562-ABCB6 porphyrin accumulation, 1 h, at 10 µM, stronger effect = higher value;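 note: 0% = DMSO wells and 100% = benzethonium chloride 70 µM positive control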
# [15] = AML differentiation inducers, ER-HoxA9 marrow cells – cell-based, GFP/MAC1 double positive, flow cytometry, validation set, primary screen (AID 588685;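 active = differentiation response of at least 50%, scaled between solvent and reference control, from cells with both markers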;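 note: compound exposure lasts four days before antibody staining and flow analysis; 0% = DMSO wells and 100% = 5 µM fulvestrant positive control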); details: stronger effect = higher value, normalized: vehicle 0, fulvestrant 100
# [16] = Nile Red efflux blockade in pump-expressing yeast – validation compound set, multiplex, phenotypic, pilot screen (AID 588506;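 active = efflux inhibition above 0.42, the validation set average plus 4 SD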;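 note: Nile Red retained in cells so higher fluorescence means more efflux inhibition; 0 = negative control wells and 1 = enniatin B 25 µM full block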); details: S. cerevisiae pump-expressing triplex, Nile Red efflux flow cytometry; at 10 µM; stronger effect = higher value; the pumps come from Candida albicans
# AP-2 complex subunit beta (Homo sapiens), sequence (P63010 whole entry, looked up, the tested form may be a part, one chain of several): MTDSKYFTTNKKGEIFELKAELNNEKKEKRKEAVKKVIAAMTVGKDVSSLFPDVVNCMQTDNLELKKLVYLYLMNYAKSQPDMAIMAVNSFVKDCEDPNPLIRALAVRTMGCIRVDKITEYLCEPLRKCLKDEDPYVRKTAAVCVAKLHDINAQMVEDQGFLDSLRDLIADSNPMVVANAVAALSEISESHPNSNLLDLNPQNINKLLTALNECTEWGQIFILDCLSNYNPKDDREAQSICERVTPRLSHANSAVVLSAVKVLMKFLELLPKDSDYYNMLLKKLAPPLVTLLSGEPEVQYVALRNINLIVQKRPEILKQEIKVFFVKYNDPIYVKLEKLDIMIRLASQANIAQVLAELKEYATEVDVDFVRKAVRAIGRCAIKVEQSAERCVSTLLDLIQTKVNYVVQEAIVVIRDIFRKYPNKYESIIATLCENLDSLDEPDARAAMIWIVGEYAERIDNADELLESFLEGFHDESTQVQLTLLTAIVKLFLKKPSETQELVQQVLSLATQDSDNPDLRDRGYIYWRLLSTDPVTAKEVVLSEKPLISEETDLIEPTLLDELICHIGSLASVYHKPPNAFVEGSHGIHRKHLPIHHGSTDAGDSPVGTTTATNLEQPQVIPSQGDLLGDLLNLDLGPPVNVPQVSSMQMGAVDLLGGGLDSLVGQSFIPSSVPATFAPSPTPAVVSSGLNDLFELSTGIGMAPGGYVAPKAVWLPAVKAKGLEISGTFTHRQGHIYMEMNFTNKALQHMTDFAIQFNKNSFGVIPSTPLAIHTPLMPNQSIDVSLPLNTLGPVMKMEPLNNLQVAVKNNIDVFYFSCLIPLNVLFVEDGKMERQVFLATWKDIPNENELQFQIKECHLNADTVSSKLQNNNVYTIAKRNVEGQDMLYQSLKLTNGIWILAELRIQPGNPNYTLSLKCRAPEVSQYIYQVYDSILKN
# Beta-2 adrenergic receptor (Homo sapiens), sequence (P07550 whole entry, looked up): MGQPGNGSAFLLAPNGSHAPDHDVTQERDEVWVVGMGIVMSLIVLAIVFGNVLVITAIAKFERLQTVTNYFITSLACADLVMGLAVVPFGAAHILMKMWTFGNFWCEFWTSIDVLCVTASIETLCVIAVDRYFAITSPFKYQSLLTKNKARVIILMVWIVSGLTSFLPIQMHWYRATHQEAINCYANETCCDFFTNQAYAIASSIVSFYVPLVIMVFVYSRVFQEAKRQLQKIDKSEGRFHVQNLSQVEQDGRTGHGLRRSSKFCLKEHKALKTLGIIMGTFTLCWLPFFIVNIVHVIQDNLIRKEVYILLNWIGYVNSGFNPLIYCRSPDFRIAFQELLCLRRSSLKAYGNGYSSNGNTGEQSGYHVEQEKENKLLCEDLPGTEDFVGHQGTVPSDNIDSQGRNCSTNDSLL
# ATP-binding cassette sub-family B member 6 (Homo sapiens), sequence (Q9NP58 whole entry, looked up): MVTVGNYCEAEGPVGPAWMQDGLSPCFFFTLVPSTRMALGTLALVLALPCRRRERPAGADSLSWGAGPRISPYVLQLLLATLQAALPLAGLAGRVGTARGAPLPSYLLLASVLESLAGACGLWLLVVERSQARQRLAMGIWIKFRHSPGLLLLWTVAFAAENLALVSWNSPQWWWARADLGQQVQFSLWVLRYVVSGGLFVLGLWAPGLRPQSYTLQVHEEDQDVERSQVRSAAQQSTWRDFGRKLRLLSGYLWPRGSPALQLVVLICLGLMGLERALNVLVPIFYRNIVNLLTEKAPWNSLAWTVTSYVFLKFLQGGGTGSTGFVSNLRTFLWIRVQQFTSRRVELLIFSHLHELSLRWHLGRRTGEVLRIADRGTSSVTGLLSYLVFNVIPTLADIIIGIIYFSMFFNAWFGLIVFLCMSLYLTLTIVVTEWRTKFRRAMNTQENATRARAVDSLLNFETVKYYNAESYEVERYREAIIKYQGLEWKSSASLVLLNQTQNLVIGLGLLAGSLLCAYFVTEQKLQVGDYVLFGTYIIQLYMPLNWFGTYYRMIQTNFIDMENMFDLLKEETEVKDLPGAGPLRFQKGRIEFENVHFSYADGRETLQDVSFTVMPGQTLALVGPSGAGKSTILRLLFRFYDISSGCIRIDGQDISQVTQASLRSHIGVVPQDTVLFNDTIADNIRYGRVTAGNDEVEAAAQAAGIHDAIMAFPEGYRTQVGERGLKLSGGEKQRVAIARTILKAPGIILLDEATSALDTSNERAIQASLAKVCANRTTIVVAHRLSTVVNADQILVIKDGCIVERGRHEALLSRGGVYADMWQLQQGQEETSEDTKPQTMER
# Beta-adrenergic receptor kinase 1 (Homo sapiens), sequence (P25098 whole entry, looked up): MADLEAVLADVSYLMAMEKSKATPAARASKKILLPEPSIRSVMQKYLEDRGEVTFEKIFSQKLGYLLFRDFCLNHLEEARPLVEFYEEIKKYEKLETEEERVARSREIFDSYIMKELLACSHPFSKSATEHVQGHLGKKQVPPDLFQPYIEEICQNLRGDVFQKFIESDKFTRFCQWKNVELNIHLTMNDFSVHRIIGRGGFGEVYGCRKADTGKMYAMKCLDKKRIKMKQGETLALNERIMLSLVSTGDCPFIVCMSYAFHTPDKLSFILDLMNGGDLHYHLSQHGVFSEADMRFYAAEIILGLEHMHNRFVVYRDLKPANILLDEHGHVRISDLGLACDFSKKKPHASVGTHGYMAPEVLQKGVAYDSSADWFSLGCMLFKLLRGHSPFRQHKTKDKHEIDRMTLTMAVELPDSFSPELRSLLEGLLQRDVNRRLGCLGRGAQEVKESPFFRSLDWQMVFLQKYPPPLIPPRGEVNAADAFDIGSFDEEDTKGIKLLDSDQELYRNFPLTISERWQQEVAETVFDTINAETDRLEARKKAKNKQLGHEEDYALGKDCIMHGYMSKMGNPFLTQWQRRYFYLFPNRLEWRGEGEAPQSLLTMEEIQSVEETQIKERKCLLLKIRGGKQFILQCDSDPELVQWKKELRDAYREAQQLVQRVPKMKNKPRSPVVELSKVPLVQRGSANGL
# Integrin beta-1 (Homo sapiens) + Integrin alpha-4 (Homo sapiens), sequence (P05556 whole entry, looked up): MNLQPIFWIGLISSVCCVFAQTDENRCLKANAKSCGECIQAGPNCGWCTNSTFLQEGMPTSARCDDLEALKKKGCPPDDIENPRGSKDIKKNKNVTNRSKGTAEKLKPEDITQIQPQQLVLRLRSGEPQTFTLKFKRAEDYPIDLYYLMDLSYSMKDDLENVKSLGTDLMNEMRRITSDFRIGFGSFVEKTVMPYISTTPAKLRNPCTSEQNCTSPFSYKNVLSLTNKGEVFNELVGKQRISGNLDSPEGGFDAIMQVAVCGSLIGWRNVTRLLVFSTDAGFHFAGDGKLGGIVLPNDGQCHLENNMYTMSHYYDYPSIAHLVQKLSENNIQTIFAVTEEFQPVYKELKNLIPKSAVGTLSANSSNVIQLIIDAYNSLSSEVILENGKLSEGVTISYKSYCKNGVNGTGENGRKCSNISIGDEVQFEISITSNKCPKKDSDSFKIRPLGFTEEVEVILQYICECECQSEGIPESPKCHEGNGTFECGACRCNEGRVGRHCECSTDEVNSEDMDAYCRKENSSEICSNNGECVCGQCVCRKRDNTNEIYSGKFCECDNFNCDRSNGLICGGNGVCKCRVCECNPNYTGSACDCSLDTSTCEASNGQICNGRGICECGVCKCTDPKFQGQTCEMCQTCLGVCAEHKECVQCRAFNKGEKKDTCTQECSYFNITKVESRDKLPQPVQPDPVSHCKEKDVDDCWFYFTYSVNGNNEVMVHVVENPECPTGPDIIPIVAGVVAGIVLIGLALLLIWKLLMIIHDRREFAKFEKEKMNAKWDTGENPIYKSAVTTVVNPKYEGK
# Integrin beta-1 (Homo sapiens) + Integrin alpha-4 (Homo sapiens), sequence (P13612 whole entry, looked up): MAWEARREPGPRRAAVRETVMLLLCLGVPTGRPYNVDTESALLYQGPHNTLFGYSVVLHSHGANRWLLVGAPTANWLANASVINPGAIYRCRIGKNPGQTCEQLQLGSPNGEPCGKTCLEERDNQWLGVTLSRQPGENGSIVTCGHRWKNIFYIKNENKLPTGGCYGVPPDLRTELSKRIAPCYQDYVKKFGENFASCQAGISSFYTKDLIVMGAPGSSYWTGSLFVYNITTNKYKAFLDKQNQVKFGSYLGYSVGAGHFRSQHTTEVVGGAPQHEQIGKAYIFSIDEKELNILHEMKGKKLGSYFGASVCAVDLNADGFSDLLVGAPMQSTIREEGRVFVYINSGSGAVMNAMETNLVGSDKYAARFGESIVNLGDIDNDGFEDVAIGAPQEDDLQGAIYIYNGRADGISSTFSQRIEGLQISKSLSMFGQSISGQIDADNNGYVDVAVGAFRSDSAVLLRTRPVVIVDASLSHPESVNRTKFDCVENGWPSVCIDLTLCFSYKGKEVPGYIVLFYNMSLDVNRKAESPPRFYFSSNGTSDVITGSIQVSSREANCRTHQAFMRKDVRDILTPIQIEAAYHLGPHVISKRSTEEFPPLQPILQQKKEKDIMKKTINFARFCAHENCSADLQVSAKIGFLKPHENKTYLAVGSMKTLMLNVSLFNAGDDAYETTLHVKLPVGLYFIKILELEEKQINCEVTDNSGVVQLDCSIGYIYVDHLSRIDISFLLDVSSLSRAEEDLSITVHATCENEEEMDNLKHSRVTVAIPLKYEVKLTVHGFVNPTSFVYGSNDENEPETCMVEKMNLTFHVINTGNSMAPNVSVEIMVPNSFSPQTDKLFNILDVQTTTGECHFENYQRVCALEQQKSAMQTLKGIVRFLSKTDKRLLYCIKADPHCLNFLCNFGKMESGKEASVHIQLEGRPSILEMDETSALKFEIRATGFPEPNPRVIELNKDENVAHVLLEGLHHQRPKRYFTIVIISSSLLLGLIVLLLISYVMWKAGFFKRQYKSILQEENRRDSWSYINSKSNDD
Structure (SMILES),percent of DMSO control GFP [1],GFP response vs DMSO [2],percent response of DMSO control [3],GFP response vs DMSO [4],"GFP response, % of DMSO [5]",double positive events [6] [%],vesicle binding response [6],inhibition [7],superoxide response (% of plate) [8],aptamer binding inhibition [9],response [10],inhibition [11],response [12],binding (% of control) [13],inhibition [14],differentiation response [15],efflux inhibition (fraction of control) [16]
CC(C)NC(=O)c1ccc(C(C)C)cc1,98.4% (inactive),102% (inactive),108% (inactive),118% (inactive),101% (inactive),63.6,255% (inactive),-11.3% (inactive),109% (inactive),-2% (inactive),0.9% (inactive),-5.8% (inactive),-1.44% (inactive),102% (inactive),13% (inactive),2.4% (inactive),
CCc1cc(=O)oc2cc(C)c(CN3CCCC(C)C3)c(O)c12 (centres undefined),102% (inactive),103% (inactive),103% (inactive),84.3% (inactive),94.9% (inactive),52.2,161% (inactive),-5.84% (inactive),105% (inactive),2% (inactive),,26.7% (inactive),-0.18% (inactive),73.4% (inactive),5% (inactive),-18% (inactive),0.18 (inactive)
CC(C)c1ccccc1OCCNC(=S)NC(=O)c1cccnc1,98.2% (inactive),97.4% (inactive),92% (inactive),96.5% (inactive),96.3% (inactive),62.4,185% (inactive),22.8% (inactive),105% (inactive),-3% (inactive),4.29% (inactive),,-2.54% (inactive),99.7% (inactive),3% (inactive),100% (active),1.3 (active)
CCC(C)NCCOCCOc1ccc(Cl)c2ccccc12 (centres undefined),96.6% (inactive),123% (inactive),107% (inactive),99% (inactive),96.1% (inactive),56.7,204% (inactive),26.8% (inactive),83.4% (inactive),-5% (inactive),34.5% (inactive),,-0.59% (inactive),108% (inactive),6% (inactive),24.6% (inactive),0.09 (inactive)
CC1(C)S[C@@H]2[C@H](NC(=O)C(C(=O)O)c3ccccc3)C(=O)N2[C@H]1C(=O)O (some centres undefined),96.3% (inactive),94.8% (inactive),105% (inactive),88.3% (inactive),98.5% (inactive),53.1,212% (inactive),2.56% (inactive),108% (inactive),4% (inactive),,1.78% (inactive),-1.48% (inactive),97.2% (inactive),9% (inactive),1.41% (inactive),-0.12 (inactive)
CN1CCC(=C2c3ccccc3C=Cc3ccccc32)CC1,98.8% (inactive),99.9% (inactive),105% (inactive),104% (inactive),99.7% (inactive),62.8,194% (inactive),13.8% (inactive),88.8% (inactive),-3% (inactive),,24.3% (inactive),-5.41% (inactive),97.2% (inactive),8% (inactive),-29.3% (inactive),-0.09 (inactive)
COc1ccc2c(c1)CC[C@@H]1[C@@H]2CC[C@]2(C)C(=O)CC[C@@H]12,102% (inactive),102% (inactive),98.6% (inactive),133% (inactive),104% (inactive),58.2,122% (inactive),-7.79% (inactive),98.6% (inactive),-1% (inactive),-15.3% (inactive),-2.71% (inactive),109% (active),102% (inactive),3% (inactive),-0.18% (inactive),
COc1ccc(-c2[nH]ncc2C=O)cc1OC,99.3% (inactive),96.9% (inactive),106% (inactive),91.3% (inactive),95.8% (inactive),52,201% (inactive),-1.17% (inactive),93.7% (inactive),2% (inactive),,11.3% (inactive),3.37% (inactive),101% (inactive),8% (inactive),-11.5% (inactive),-0.12 (inactive)
CN(C)c1ccc(O)c2c1CC1CC3[C@@H](N(C)C)C(=O)C(C(N)=O)=C(O)[C@]3(O)C(=O)C1=C2O (some centres undefined),100% (inactive),101% (inactive),97.6% (inactive),93.7% (inactive),93% (inactive),63,162% (inactive),4.27% (inactive),99.5% (inactive),29% (inactive),1.7% (inactive),6.63% (inactive),-2.16% (inactive),93.6% (inactive),6% (inactive),-3.11% (inactive),
